Where “and” joins values, the source holds several entries; their conditions need not be identical. Equal values may be shown once. Records with an inconclusive call do not appear. Calls of active or inactive are those of the source. Calls come from the whole dose curve.
experiment: qHTS assay for small molecule disruptors of the mitochondrial membrane potential - 1 hr assay (AID 651754); settings: series mostly up to 92.2 µM; note: nearly all actives have a fitted effect of over 35% in size
Description: National Center for Advancing Translational Sciences [NCATS]
NIH Chemical Genomics Center [NCGC]
National Institutes of Environmental Health Sciences [NIEHS]
National Toxicology Program [NTP]
Mitochondrial membrane potential (MMP), one of the parameters for mitochondrial function, is generated by mitochondrial electron transport chain that creates an electrochemical gradient by a series of redox reactions. This gradient drives the synthesis of ATP, a crucial molecule for various cellular processes. Measuring MMP in living cells is commonly used to assess the effect of chemicals on mitochondrial function. […] The dye accumulates in the mitochondria of healthy cells as aggregates, with red fluorescence. The mitochondrial potential collapses and the dye can no longer accumulate in the mitochondria and remains in the cytoplasm in monomers, with green fluorescence.
2,000 HepG2 cells in 5 uL/well were dispensed into black, clear-bottom 1536-well plates using a Multidrop Combi (Thermo Scientific) dispenser. The assay plates were incubated overnight at 37C to allow cells to attach to the wells, followed by the transfer of 23 nL compound or DMSO vehicle by a pin tool (Kalypsys). The plates were incubated for 1 hr at 37C and 5% CO2, followed by the addition of 5 uL of 2X Mito-MPS dye (BD Biosciences) into each well using Flying Reagent Dispenser (Aurora Discovery) and then following 30 min incubation at 37C. Fluorescence intensity (490nm excitation and 535nm emission for monomers; and 540nm excitation and 590nm emissions for aggregates) was measured using an Envision plate reader.
Potency is the fitted concentration of half-maximal effect.

| SMILES | Potency |
| --- | --- |
| Nc1ccc(Cl)cc1N | 8.41 µM (active) |
| CCCCC(CC)COC(=O)c1ccccc1C(=O)OCC(CC)CCCC (stereo not given) | inactive |
| Nc1ccc(Sc2ccc(N)cc2)cc1 | inactive |
| CC(C)(c1ccc(O)cc1)c1ccc(O)cc1 | 26.6 µM (active) and 13.3 µM (active) |
| O=[N+]([O-])c1c(Cl)c(Cl)cc(Cl)c1Cl | inactive |
| COc1ccc(C(c2ccc(OC)cc2)C(Cl)(Cl)Cl)cc1 | 23.7 µM (active) and 37.6 µM (active) |
| COC(C)(C)CCCC(C)C/C=C/C(C)=C/C(=O)OC(C)C (stereo not given) | inactive |
| O=[N+]([O-])c1cc([N+](=O)[O-])c2ccccc2c1 | 33.5 µM (active) |
| CC(=O)[O][Hg][c]1ccccc1 | 16.8 µM (active) |
| Nc1ccc(Cl)cc1 | inactive |
| Cc1cc(O)ccc1Cl | inactive |
| O=[N+]([O-])c1c2ccccc2cc2ccccc12 | 11.9 µM (active) |
| CC(C)(O)C(=O)Nc1ccc([N+](=O)[O-])c(C(F)(F)F)c1 | 29.8 µM (active) |
| CN(C)NC(=O)CCC(=O)O | inactive |
| Nc1cccc2c(N)cccc12 | 2.98 µM (active) |

Source: PubChem BioAssay (NCATS)
